In PubChem BioAssay AID440 (NMMLSC, 2006):
The campaign covered roughly 24,000 compounds. About 180 (0.75%) were called active. The full list was thinned out, with actives kept by preference. Unmarked numbers belong to inactive results. Rule as the data show it: active = inhibition above about 30%; inconclusive = no clear call, values can overlap the other calls; inactive = below that.

biological target: fMet-Leu-Phe receptor (Homo sapiens) (UniProt P21462); assay: small molecules displacing FPR fluorescent ligand – cell-based, FPRL1 counter-screen, flow cytometry, primary screen (AID 440); conditions: FPR-expressing cells, fluorescent ligand binding, active compounds read high, concentration not given here;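 also: 0% = buffer wells and 100% = receptor blocker peptide wells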
Sequence (P21462 whole entry, looked up): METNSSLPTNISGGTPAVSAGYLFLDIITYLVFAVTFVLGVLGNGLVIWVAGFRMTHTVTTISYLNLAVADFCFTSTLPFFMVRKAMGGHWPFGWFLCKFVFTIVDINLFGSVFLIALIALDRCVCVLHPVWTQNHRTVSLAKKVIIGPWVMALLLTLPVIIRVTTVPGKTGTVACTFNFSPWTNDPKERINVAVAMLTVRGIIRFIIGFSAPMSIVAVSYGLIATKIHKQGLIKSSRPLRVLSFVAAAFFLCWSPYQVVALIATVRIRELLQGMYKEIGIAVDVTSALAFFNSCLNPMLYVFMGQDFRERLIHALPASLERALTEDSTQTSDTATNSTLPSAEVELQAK

| SMILES | inhibition |
| --- | --- |
| CCCOc1ccc(C2c3c(oc4cc(C)c(C)cc4c3=O)C(=O)N2CCCN2CCOCC2)cc1 (centres undefined) | 5.8% |
| OCc1n[nH]c(CO)n1 | 1.3% |
| COc1ccc(C2CC(c3ccc(Cl)cc3Cl)Nc3nc(N)nn32)cc1OC (centres undefined) | 6.7% |
| N#CCCN1CCN(S(=O)(=O)c2ccc(S(=O)(=O)N3CCCC3)cc2)CC1 | -3.3% |
| O=C(OCc1ccccc1F)c1ccc2c(c1)OCCO2 | 3.6% |
| O=C(CN1C(=O)C2C3C=CC(C3)C2C1=O)NCC1COc2ccccc2O1 (centres undefined) | -0.7% |
| O=C(NCCc1ccc(Cl)cc1)C1CC(=O)N(C2CCCCC2)C1 (centres undefined) | -0.9% |
| COc1cc(C2C(C(=O)Nc3ccc(F)cc3)=C(C)Nc3nc(CCCO)nn32)cc(OC)c1OC (centres undefined) | -4.8% |
| CC1Cc2cc(/C(O)=C3\C(=O)C(=O)N(CCN4CCOCC4)C3c3ccccc3F)ccc2O1 (centres undefined) | 18.6% |
| CCOC(=O)N1CCC(NC(=O)Cn2cc3c(n2)CCCCC3)CC1 | 0% |
| Cn1cccc1Cc1nnc(SCC(=O)NCc2ccc3c(c2)OCO3)n1CCc1ccccc1 | 4.8% |
| COc1ccccc1C(=O)N1CCN=C1SCc1cccnc1 | 0.1% |
| O=C1c2ccncc2C(=O)N1C1CCCCC1 | 0.9% |
| COc1ccc(C(=O)Nc2nncs2)c(OC)c1 | 5.3% |
| Cc1ccc(C)c(S(=O)(=O)n2cnc3ccccc32)c1 | -0.2% |
| CCOc1ccc(Cn2nnc(C(=O)Nc3ccc(OC)cc3OC)c2N)cc1 | -3.7% |
| Cc1cc(=O)n(C)c(=O)n1CCCNc1ccccc1 | -1.3% |
| Cc1cccc(N2C(=O)SC(N(CC(=O)O)c3cccc(C)c3)C2=O)c1 (centres undefined) | 76.8% (active) |
| COc1ccc(-c2nc(CS(=O)CC(=O)NCc3cccnc3)c(C)o2)cc1OC (centres undefined) | 7.2% |
| CCOC(=O)c1sc(=S)n2c1[nH]c(=O)c1ccc(C(=O)OC)cc12 | 35.8% (active) |
| O=C(CN1CCN(c2ncc(C(F)(F)F)cc2Cl)CC1)Nc1ccc2c(c1)OCO2 | -4.3% |
| CCOc1ccc(N(CC(=O)NCc2ccc(OC)cc2)S(=O)(=O)c2c(C)noc2C)cc1 | -3.8% |
| CC(C)OC(=O)c1cc(NC(=O)C2C3CCC(O3)C2C(=O)O)cc(C(=O)OC(C)C)c1 (centres undefined) | 39.8% (active) |
| CCOC(=O)Cn1c2c(c(-c3ccccc3OC)cc1=O)CCCC2 | 10.1% |

| SMILES | inhibition |
| --- | --- |
| O=C1CCC(Cc2ccccc2)N1 (centres undefined) | 1.5% |
| CCOc1ccc(N(CC(=O)OC)S(=O)(=O)c2c(C)noc2C)cc1 | -18.8% |
| Cn1c(=O)n(C)c2cc(CNc3ccc(N4CCOCC4)c(C(=O)O)c3)ccc21 | 0.5% |
| COCCNC(=O)Cn1cc2c(n1)CCCCC2 | -5.5% |
| COc1ccc(CCNC(=O)C2CCN(c3nn4c(=O)cc(C)nc4s3)CC2)cc1OC | -2.7% |
| COc1ccccc1CNC(=O)CCn1c(=O)sc2ccccc21 | 1.8% |
| CCOc1ccc(CC(=O)Nc2ccc(S(=O)(=O)Nc3cc(C)on3)cc2)cc1OCC | -0.6% |
| CCCOc1ccc(C2C(C(=O)c3ccc(C)o3)=C(O)C(=O)N2CCCn2ccnc2)cc1 (centres undefined) | 52.8% (active) |
| O=C(COC(=O)c1ccccc1C(=O)c1ccccc1)c1ccco1 | -1% |
| COc1ccc(C(=O)NC(=O)CSc2nnc(-c3ccco3)n2-c2ccccc2)cc1 | -1.4% |
| CSc1sc(C)cc1C1C(C#N)=C(N)N(c2cccnc2)C2=C1C(=O)CCC2 (centres undefined) | 4.3% |
| Cc1ccc(C2CC(=O)NC(SCC(=O)OCc3ccccc3)=C2C#N)o1 (centres undefined) | 0.1% |
| Cc1ccc(C)c(N(CC(=O)NCc2ccco2)C(=O)CCC(=O)Nc2ccccn2)c1 | 19% |
| Cc1cnc(C(=O)OCC(=O)Nc2ccc(Cl)cc2Cl)cn1 | -2.2% |
| Cc1nn(C)c(C)c1S(=O)(=O)N1CCc2ccccc21 | 8.9% |
| O=C(Nc1c2c(nn1-c1ccc(F)cc1)CS(=O)C2)C12CC3CC(CC(C3)C1)C2 (centres undefined) | -5.4% |
| Cc1cc(C)cc(N(CC(=O)NCC2CCCO2)S(=O)(=O)c2c(C)noc2C)c1 (centres undefined) | 3.2% |
| CCOC(=O)c1cc(NC(=O)SCC(=O)O)c(C)nc1C | 3.8% |
| Fc1ccc2nc(Nc3nc4c(s3)CCCC4)sc2c1 | -14.3% |
| COc1ccc(OC)c(NC(=O)CCN2CCC(C)CC2)c1 | -5.8% |
| O=C(Nc1ccccc1C(=O)N1CCOCC1)C1CCC(=O)N1C1CCCC1 (centres undefined) | -0.6% |
| COCc1cc(C)nc(SCC(=O)Nc2cccc(C)c2)c1C#N | -8.6% |
| O=C(C1=C(O)C(=O)N(Cc2ccccc2)C1c1cccnc1)c1ccco1 (centres undefined) | 36% (active) |
| CCOc1cccc(/C(O)=C2/C(=O)C(=O)N(CCOC)C2c2ccncc2)c1 (centres undefined) | 4.6% |

| SMILES | inhibition |
| --- | --- |
| CCOC(=O)c1cc2cc(-c3c(C(=O)OCC)oc4cc(O)cc(O)c4c3=O)ccc2o1 | -2.3% |
| COc1ccccc1C1/C(=C(/O)c2ccc(C)cc2)C(=O)C(=O)N1Cc1ccco1 (centres undefined) | 4.3% |
| O=C1c2ccccc2C(O)N1Cc1ccccc1 (centres undefined) | -3.5% |
| CCOc1ccc(/C(O)=C2/C(=O)C(=O)N(Cc3cccnc3)C2c2ccc(N(C)C)cc2)c(C)c1 (centres undefined) | 27.7% |
| CCOC(=O)Cn1c(CN(Cc2ccccc2)Cc2ccccc2)nc2c1c(=O)[nH]c(=O)n2C | -0.1% |
| CCOc1cccc(-c2nnc3sc(COc4ccc(OC)cc4)nn23)c1 | -4.8% |
| O=C(Nc1ccccc1C(F)(F)F)c1cc(-c2ccc(O)cc2)on1 | -2.3% |
| C/C(CC(O)(/C=N/O)c1ccccc1)=N\O (centres undefined) | 7.2% |
| Cc1cc(Cl)c(S(=O)(=O)Nc2ccc3c(c2)OCCO3)cc1OCC(N)=O | -7.6% |
| CN1CCCC(OC(=O)COc2ccc(Br)cc2)C1 (centres undefined) | -3% |
| O=C1CC(c2ccccc2)CC(O)=C1C=NCCN1CCOCC1 (centres undefined) | 9.7% |
| CCOC(=O)c1c(C)c(C(=O)NCCc2ccc(S(N)(=O)=O)cc2)c(C)n1CC | -11.9% |
| Cc1nc2ccc(S(=O)(=O)NCC(=O)NCCN3CCCCC3C)cc2s1 (centres undefined) | -4.2% |
| COc1ccc(NC(=O)c2c(SC)nsc2SC)cc1 | 2.1% |
| Cc1cc(C(=O)O)c(S(C)(=O)=O)s1 | -3.8% |
| COC(=O)CNS(=O)(=O)c1ccc(Cc2ccc(S(=O)(=O)NCC(=O)OC)cc2)cc1 | -3.3% |
| CCOC(=O)c1[nH]c2c(c1C)C(=O)CC(c1ccc(N(C)C)cc1)C2 (centres undefined) | 9% |
| O=c1c(-c2ccccc2)coc2c(CN3CCOCC3)c(O)ccc12 | -5.5% |
| COc1cc(C2C(C(=O)c3sc(C)nc3C)=C(O)C(=O)N2CCN(C)C)cc(OC)c1OC (centres undefined) | 3.4% |
| COCCOC(=O)C1=C(C)NC(=O)CC1c1cc2c(cc1Br)OCO2 (centres undefined) | -1.8% |
| S=C1SCN(CCN2CCOCC2)CN1Cc1ccccc1 | -1.1% |
| CCOC(=O)CSc1nc2c(c(=O)n(C)c(=O)n2C)n1Cc1ccccc1F | 4.7% |
| COc1cc(C2C(C#N)=C(C)NC3=C2C(=O)CC(C)(C)C3)ccc1O (centres undefined) | 4.9% |
| O=C(CCN1C(=O)c2ccccc2C1=O)NCCN1CCOCC1 | -4.5% |

| SMILES | inhibition |
| --- | --- |
| COc1ccc2c(CC(=O)Nc3nnc(C4CC4)s3)coc2c1 | -3.4% |
| Cc1cccn2c(=O)c3cc(C(=O)NCc4ccccn4)n(C)c3nc12 | -5.1% |
| Cc1nc(CNS(=O)(=O)c2cccnc2)cs1 | 1.9% |
| COc1ccccc1N1CCN(C(=O)c2c(-c3c(Cl)cccc3Cl)noc2C)CC1 | 6.9% |
| CCC1Oc2ccc(Cl)cc2N(CC(=O)O)C1=O (centres undefined) | 4.3% |
| O=C(Nc1ccccc1)N(Cc1cccnc1)Cc1ccco1 | 4.3% |
| CCOC(=O)c1oc2c(CN3CCN(C)CC3)c(O)ccc2c(=O)c1-c1ccc(Br)cc1 | -5.9% |
| CCOC(=O)N1CCN(C(=O)CSc2nnc(-c3c[nH]c4ccccc34)n2CCOC)CC1 | 8.4% |
| Cc1sc(NC(=O)C2C3CCC(O3)C2C(=O)O)c(C(=O)OC(C)C)c1-c1ccc(Cl)cc1 (centres undefined) | 6.3% |
| CSc1ccc(NC(=O)N2CC(C)OC(C)C2)cc1 (centres undefined) | -6.4% |
| CCCS(=O)(=O)N1CCC(C(=O)NCCCN(C)Cc2ccccc2)CC1 | -2.3% |
| O=C(NCCCN1CCN(C2CCCCC2)CC1)Nc1ccccc1C(F)(F)F | 1.3% |
| O=C(Nc1ccc(Cl)cn1)Nc1cccs1 | -2.2% |
| Cc1onc(-c2ccccc2Cl)c1C(=O)NCCn1ccc2ccccc21 | 5.6% |
| CCCCOCCCNC(=O)c1ccccc1OCC | 1.4% |
| CCCCCCn1c(CN2CCCCC2)nc2c1c(=O)n(C)c(=O)n2C | -5.5% |
| CN(C)CCCNC(=O)c1ccc2[nH]c3ccccc3c2c1 | 3.7% |
| CCCCOc1ccc(C(=O)NCc2ccco2)cc1 | 0.1% |
| COc1ccc(Cn2nnc3c(=O)[nH]c(C4CCN(C(=O)c5ccccc5Cl)CC4)nc32)cc1 | -0.8% |
| Cc1ccc(NC(=O)CN(C)S(=O)(=O)c2cnc[nH]2)cc1C | -11.5% |
| COc1ccccc1Cn1c(=S)[nH]c2cc(C(=O)N3CCN(C)CC3)ccc2c1=O | -4% |
| CC1=C(C)CC2C(=O)N(c3cccc4ccccc34)C(=O)C2C1 (centres undefined) | -2.3% |
